Assay outcomes: PubChem, several laboratories
CCHF vOTU inh: blocks the CCHF virus ovarian tumor domain protease; CCHFV vOTU protease, Pep-AMC fluorescence; 370,000 tested, 0.55% active; inhibition, % at 11.5 µM; AID 651958; in the data active means inhibition above about 30%; further: 0% = vehicle wells with enzyme and 100% = no enzyme wells
Mtb betalactam: beta-lactam sensitization of Mtb H37Rv; 330,000 tested, 0.27% active; inhibition, % at 25 µM; M. tuberculosis H37Rv growth with meropenem, percent inhibition; call rule not given here;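 further: growth measured after seven days incubation then overnight dye step; 0% = bacteria only wells and 100% = bacteria with antibiotic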
RN4220 kill: S. aureus RN4220 growth inhibition | OD600, 16 h | inhibition, % (no concentration beside the values) | 330,000 tested, 0.33% active; in the data active means inhibition above about 85%;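 further: plate controls were untreated cells for no effect and reference antibiotic for full effect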
ugtP null kill: compounds lethal to S. aureus RN4220 ugtP deletion mutant | OD600 growth, 16 h | growth inhibition, % (no concentration beside the values) | 330,000 tested, 0.54% active | AID 1259309; in the data active means growth inhibition above about 68%;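 further: plate controls were untreated wells for no effect and antibiotic for full effect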
SARS 3CLpro inh: SARS-CoV 3CLpro protease inhibition; P0C6X7; recombinant SARS-CoV 3CLpro, quenched FRET peptide cleavage; inhibition, % at 6 µM; 290,000 tested, 0.14% active; AID 1706; in the data active means inhibition above about 12%
MazEF act: increases E. coli MazEF RNase cleavage of RNA | P0AE70 | FAM/BHQ RNA-DNA oligo cleavage fluorescence, 5 h | activation, % at 20 µM | 350,000 tested, 0.32% active | AID 504720; in the data active means activation above about 50%
Target sequence (P0AE70 whole entry, looked up): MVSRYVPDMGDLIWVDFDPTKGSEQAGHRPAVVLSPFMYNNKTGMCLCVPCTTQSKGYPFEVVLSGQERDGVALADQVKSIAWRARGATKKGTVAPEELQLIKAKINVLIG
Starred values were filed as active, the others as inactive. Hits are enriched below; roughly 1.3% of the tested compounds scored in any of these assays.

Cc1cc(C(=O)NN=Cc2ccc(C)s2)n[nH]1 was read as RN4220 kill 5 and ugtP null kill 6.
`O=C(NN=Cc1cccnc1)c1ccccc1NS(=O)(=O)c1cccs1` gave RN4220 kill 13 and ugtP null kill 3.
For CCCn1c(=O)c(C(=O)NNS(=O)(=O)c2ccc(Cl)cc2)c(O)c2ccccc21 the results were CCHF vOTU inh 11, Mtb betalactam 6, RN4220 kill 99*, ugtP null kill 100*, SARS 3CLpro inh 2 and MazEF act -3.
For COc1ccc(C(=O)C(C#N)=NNc2cccc([N+](=O)[O-])c2)cc1 the results were RN4220 kill 86* and ugtP null kill 87*.
NC(=O)C(=O)NN=Cc1c(F)c(F)c(F)c(F)c1F was read as RN4220 kill 4 and ugtP null kill 5.
Screening O=C(Nc1ccccc1)/C(=C\c1cccs1)NC(=O)c1ccccc1 returned CCHF vOTU inh 5, Mtb betalactam 4, RN4220 kill 11, ugtP null kill -7, SARS 3CLpro inh -1 and MazEF act 7.
For Cc1ccc2c(C)nc(Nc3nc(CSc4nnc(C)s4)cc(=O)[nH]3)nc2c1 the results were CCHF vOTU inh 5, Mtb betalactam 98, RN4220 kill 5, ugtP null kill 8, SARS 3CLpro inh -2 and MazEF act 96*.
For COc1ccc(-n2c(/C=C/c3ccc(O)cc3)nc3ccccc3c2=O)cc1 the results were CCHF vOTU inh 4, Mtb betalactam -9, RN4220 kill -10, ugtP null kill 18, SARS 3CLpro inh -4 and MazEF act 34.
`COc1ccc(C(=O)Oc2ccc(C=NNC(=O)c3cccnc3)cc2OC)cc1` gave RN4220 kill 1 and ugtP null kill 8.
CC(=NNC(=S)NCC(C)(C)C)c1cc(F)cc(F)c1O was read as RN4220 kill 3 and ugtP null kill -7.
For CC1=Nc2ccccc2/C1=C\c1nc(-c2ccc(F)cc2)oc1O the results were CCHF vOTU inh -12, RN4220 kill 29, ugtP null kill 57, SARS 3CLpro inh 6 and MazEF act active.
CCOC(=O)C1=C(O)/C(=C/c2cn(CC(=O)NCC3CCCO3)c3ccccc23)SC1=Nc1ccc(C)cc1 (configuration not stated) was read as Mtb betalactam 12, RN4220 kill 7, ugtP null kill -5, SARS 3CLpro inh 0 and MazEF act active.
CCCCNC(=O)C[C@H]1C[C@@]2(C(=O)OC)C(=C[C@H](C(C)(C)C)O[C@@H]2C)N(Cc2ccc(Cl)cc2Cl)C1=O was read as CCHF vOTU inh 26.
`CC(=O)N(N=C1Sc2ccccc2C1=O)c1ccc(C)cc1C` gave RN4220 kill -1 and ugtP null kill 5.
CC(C)(C)c1ccc(C(=O)CSc2nc3ccccc3c(=O)[nH]2)cc1 was read as CCHF vOTU inh 2, Mtb betalactam 2, RN4220 kill 6, ugtP null kill 4, SARS 3CLpro inh -2 and MazEF act 51*.
CC(NC(=O)c1nc[nH]c1C(=O)NC(CCCCNC(=O)OC(C)(C)C)C(=O)OC(C)(C)C)C(=O)OC(C)(C)C (configuration not stated) was read as RN4220 kill 7 and ugtP null kill -1.
For O=C(CSCc1ccccc1)NN=Cc1ccccc1OCc1ccccc1 the results were RN4220 kill -2 and ugtP null kill -4.
For N#CC1=C(N)Oc2cc(N)ccc2C1c1cccc(F)c1 (configuration not stated) the results were CCHF vOTU inh 2, Mtb betalactam 1, RN4220 kill 4, ugtP null kill -7, SARS 3CLpro inh 7 and MazEF act 9.
For O=c1c2ccccc2nc(-c2ccc(Cl)c(Cl)c2)n1O the results were CCHF vOTU inh 4, Mtb betalactam 93, RN4220 kill 65, ugtP null kill 41, SARS 3CLpro inh 2 and MazEF act 0.
For O=C(Nc1ccc(F)cc1)Nc1cc(OCC(F)(F)F)cc(OCC(F)(F)F)c1 the results were CCHF vOTU inh -11, Mtb betalactam -3, RN4220 kill 92*, ugtP null kill 100*, SARS 3CLpro inh 2 and MazEF act 42.
For NC(N)=NN=Cc1ccc(OCc2ccc(Cl)cc2Cl)cc1 the results were RN4220 kill 100* and ugtP null kill 101*.
`Cc1ccc(C)c(OC(C)C(=O)Nc2ccc(S(=O)(=O)Nc3nccs3)cc2)c1` (configuration not stated) gave CCHF vOTU inh 11, Mtb betalactam 1, RN4220 kill 7, ugtP null kill 0, SARS 3CLpro inh -3 and MazEF act 5.
`Cc1nn(C(C)C(=O)NC2C(=O)N3C(C(=O)O)=C(CSc4nnnn4C)CSC23)cc1Cl` (configuration not stated) gave CCHF vOTU inh -5, Mtb betalactam 73, RN4220 kill 100*, ugtP null kill 99*, SARS 3CLpro inh 8 and MazEF act 0.
Screening Cc1oc(C)c2c(=O)ccc3c(c12)OC(N)=C(C#N)C3c1ccccc1 (configuration not stated) returned CCHF vOTU inh 14, Mtb betalactam 65, RN4220 kill 0, ugtP null kill -8, SARS 3CLpro inh 2 and MazEF act 106*.
Screening Cc1ccc(-c2ccccc2NC(=O)CS(=O)CC(=O)Nc2ccc(C)c(Cl)c2)o1 (configuration not stated) returned CCHF vOTU inh -4, Mtb betalactam 1, SARS 3CLpro inh 4 and MazEF act 385*.
`CCC(C)C(CNC)NCC(Cc1cccc2ccccc12)NCCc1cccc(C(F)(F)F)c1` (configuration not stated) gave RN4220 kill 101* and ugtP null kill 100*.
`O=C(CCl)NN=C(c1ccccc1)c1ccccc1` gave CCHF vOTU inh -10, Mtb betalactam 99, RN4220 kill 3, ugtP null kill 4, SARS 3CLpro inh 10 and MazEF act 59*.
For CCN1CCc2c(sc(NC(=O)c3ccc(C(=O)c4ccccc4)cc3)c2C(N)=O)C1 the results were CCHF vOTU inh 13, Mtb betalactam 7, RN4220 kill -10, ugtP null kill -21, SARS 3CLpro inh -8 and MazEF act 274*.
Screening O=C(Nc1ccccc1)NC1(C(=O)NCc2ccc3c(c2)OCO3)CCCCC1 returned CCHF vOTU inh -5, Mtb betalactam 4, RN4220 kill 9, ugtP null kill 100*, SARS 3CLpro inh -2 and MazEF act -3.
`CCOc1ccc2c(c1)c1nc3ccccc3nc1n2C` gave CCHF vOTU inh 10, Mtb betalactam 22, RN4220 kill 2, ugtP null kill 7, SARS 3CLpro inh 2 and MazEF act 98*.
COc1cccc(C(=O)C[n+]2ccccc2C=NO)c1 was read as RN4220 kill 1 and ugtP null kill 4.
